# In ChEMBL document CHEMBL2218924, “A broad activity screen in support of a chemogenomic map for kinase signalling research and drug discovery” (Biochem J, 2013):
# Legend:
# [1] = target: Ephrin type-A receptor 5 (Homo sapiens) (UniProt P54756); details: at 1 µM
# [2] = target: Ephrin type-A receptor 7 (Homo sapiens) (UniProt Q15375); details: at 1 µM
# [3] = target: Ephrin type-A receptor 7 (Homo sapiens) (UniProt Q15375); details: at 10 µM
# [4] = target: T1, Ephrin type-B receptor 1 (Homo sapiens) (UniProt P54762); details: at 1 µM
# T1 sequence (whole entry): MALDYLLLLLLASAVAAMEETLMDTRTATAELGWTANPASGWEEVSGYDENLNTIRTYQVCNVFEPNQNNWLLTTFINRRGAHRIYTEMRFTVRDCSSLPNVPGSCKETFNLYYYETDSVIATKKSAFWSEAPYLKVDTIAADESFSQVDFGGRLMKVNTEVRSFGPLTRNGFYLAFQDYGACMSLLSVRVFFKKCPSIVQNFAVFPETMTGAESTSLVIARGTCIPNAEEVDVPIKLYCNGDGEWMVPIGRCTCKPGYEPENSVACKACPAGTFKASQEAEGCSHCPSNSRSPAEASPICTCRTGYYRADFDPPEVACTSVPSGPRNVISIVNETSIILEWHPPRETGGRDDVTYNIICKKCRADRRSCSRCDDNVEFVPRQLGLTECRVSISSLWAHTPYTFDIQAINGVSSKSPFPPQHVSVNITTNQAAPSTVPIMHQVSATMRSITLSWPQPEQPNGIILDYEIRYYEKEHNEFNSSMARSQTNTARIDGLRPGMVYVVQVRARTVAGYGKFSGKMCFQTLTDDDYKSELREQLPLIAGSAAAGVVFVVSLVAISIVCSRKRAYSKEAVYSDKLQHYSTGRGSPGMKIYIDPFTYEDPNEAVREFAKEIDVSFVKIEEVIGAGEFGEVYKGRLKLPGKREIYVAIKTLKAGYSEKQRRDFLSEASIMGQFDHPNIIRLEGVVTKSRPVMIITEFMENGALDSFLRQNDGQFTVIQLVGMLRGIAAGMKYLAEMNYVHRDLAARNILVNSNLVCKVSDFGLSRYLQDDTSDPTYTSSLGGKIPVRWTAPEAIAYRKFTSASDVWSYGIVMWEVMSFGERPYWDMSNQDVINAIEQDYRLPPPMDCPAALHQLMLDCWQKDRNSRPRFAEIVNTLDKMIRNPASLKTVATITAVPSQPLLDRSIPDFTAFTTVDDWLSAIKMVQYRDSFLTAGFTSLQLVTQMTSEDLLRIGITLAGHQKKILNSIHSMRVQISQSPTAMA
# [5] = target: T1, Ephrin type-B receptor 1 (Homo sapiens); details: at 10 µM
# [6] = target: T2, Ephrin type-B receptor 3 (Homo sapiens) (UniProt P54753); details: at 1 µM
# T2 sequence (whole entry): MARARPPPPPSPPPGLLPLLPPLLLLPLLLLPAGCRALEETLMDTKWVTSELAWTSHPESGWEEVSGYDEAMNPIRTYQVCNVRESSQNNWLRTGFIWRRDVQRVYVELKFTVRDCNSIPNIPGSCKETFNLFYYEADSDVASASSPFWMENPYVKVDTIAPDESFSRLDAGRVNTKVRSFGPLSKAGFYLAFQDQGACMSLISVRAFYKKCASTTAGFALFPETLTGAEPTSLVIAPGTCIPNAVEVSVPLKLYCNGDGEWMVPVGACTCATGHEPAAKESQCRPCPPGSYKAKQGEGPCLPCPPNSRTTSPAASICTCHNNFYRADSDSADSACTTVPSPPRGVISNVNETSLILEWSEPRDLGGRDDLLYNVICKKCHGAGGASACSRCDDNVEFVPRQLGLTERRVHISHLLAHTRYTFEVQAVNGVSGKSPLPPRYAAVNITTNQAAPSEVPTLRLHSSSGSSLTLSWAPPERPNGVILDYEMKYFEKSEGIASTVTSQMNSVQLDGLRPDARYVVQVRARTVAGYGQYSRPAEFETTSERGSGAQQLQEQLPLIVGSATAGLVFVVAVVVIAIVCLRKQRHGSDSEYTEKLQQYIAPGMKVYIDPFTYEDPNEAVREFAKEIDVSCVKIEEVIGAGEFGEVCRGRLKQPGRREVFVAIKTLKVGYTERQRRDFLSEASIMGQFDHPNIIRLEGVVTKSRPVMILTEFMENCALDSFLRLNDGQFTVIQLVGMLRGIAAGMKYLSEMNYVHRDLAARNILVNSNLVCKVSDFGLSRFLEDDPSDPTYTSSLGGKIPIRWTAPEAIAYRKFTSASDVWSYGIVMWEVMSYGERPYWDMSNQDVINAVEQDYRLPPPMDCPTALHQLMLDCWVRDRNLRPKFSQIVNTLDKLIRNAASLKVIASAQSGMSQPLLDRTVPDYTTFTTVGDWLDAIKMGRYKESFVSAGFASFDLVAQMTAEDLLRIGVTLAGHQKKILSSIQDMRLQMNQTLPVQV
# [7] = target: T3, Ephrin type-B receptor 4 (Homo sapiens) (UniProt P54760); details: at 1 µM
# T3 sequence (whole entry): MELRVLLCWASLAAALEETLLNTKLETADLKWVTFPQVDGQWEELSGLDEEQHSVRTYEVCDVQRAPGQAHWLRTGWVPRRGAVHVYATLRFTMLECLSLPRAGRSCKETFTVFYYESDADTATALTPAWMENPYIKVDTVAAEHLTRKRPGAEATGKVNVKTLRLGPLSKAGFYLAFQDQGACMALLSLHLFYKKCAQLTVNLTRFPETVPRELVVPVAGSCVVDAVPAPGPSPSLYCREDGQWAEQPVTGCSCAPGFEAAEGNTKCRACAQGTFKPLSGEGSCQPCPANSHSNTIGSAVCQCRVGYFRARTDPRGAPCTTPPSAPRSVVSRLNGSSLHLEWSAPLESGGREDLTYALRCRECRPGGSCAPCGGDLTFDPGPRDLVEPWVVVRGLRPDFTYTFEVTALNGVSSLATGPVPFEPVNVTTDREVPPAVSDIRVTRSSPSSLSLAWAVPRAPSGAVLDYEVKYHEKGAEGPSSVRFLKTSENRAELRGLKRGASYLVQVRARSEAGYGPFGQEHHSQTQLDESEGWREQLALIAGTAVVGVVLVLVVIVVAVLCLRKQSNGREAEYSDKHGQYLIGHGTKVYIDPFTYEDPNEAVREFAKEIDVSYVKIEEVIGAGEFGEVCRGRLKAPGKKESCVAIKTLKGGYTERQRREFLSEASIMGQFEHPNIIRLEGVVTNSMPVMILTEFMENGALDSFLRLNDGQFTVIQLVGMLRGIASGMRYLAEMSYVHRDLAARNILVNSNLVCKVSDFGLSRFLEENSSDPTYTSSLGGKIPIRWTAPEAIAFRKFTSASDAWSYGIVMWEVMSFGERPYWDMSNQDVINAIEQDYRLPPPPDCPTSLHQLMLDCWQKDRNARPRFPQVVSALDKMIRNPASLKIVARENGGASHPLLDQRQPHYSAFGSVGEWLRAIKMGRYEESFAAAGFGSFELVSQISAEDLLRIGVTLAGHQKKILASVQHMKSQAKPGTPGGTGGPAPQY
# [8] = target: T3, Ephrin type-B receptor 4 (Homo sapiens); details: at 10 µM
# [9] = target: Receptor tyrosine-protein kinase erbB-4 (Homo sapiens) (UniProt Q15303); details: at 1 µM
# Sequence of Receptor tyrosine-protein kinase erbB-4 (Homo sapiens) (Q15303 whole entry): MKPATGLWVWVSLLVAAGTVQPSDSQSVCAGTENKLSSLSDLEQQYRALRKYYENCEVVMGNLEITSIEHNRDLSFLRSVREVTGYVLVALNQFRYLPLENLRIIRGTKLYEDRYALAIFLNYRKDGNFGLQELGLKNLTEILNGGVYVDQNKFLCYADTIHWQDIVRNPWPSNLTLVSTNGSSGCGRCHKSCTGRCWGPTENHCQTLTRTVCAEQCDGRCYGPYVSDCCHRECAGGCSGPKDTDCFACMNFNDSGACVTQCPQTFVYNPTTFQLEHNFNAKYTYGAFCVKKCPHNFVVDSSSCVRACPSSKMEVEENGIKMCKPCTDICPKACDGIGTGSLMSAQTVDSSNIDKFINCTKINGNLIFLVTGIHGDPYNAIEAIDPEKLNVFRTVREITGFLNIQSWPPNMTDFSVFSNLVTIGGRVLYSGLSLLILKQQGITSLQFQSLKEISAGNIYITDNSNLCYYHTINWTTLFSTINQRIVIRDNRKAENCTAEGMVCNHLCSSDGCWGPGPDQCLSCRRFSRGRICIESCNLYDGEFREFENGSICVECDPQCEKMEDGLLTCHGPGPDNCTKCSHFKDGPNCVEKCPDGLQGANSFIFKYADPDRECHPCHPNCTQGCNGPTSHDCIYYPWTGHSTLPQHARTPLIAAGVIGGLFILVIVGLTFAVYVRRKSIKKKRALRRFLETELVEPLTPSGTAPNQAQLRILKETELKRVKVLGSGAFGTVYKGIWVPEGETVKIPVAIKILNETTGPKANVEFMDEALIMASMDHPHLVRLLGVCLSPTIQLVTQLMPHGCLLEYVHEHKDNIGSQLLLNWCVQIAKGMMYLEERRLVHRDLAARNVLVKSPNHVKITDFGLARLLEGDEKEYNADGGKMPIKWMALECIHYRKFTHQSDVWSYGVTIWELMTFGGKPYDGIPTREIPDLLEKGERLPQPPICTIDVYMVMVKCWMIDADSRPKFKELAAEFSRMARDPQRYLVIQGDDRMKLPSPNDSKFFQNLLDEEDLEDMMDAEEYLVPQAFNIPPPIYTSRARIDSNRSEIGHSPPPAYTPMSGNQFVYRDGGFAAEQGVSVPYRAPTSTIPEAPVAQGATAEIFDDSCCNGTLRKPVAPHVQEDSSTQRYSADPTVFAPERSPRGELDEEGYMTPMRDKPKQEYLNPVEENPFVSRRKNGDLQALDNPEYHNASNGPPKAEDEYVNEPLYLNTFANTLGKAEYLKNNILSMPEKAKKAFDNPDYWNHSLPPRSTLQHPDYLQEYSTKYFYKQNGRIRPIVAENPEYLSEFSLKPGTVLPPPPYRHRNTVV
# [10] = target: Receptor tyrosine-protein kinase erbB-4 (Homo sapiens) (UniProt Q15303); details: at 10 µM
# [11] = target: Focal adhesion kinase 1 (Homo sapiens) (UniProt Q05397); details: at 1 µM
# Sequence of Focal adhesion kinase 1 (Homo sapiens) (Q05397 2-1052 limits assumed): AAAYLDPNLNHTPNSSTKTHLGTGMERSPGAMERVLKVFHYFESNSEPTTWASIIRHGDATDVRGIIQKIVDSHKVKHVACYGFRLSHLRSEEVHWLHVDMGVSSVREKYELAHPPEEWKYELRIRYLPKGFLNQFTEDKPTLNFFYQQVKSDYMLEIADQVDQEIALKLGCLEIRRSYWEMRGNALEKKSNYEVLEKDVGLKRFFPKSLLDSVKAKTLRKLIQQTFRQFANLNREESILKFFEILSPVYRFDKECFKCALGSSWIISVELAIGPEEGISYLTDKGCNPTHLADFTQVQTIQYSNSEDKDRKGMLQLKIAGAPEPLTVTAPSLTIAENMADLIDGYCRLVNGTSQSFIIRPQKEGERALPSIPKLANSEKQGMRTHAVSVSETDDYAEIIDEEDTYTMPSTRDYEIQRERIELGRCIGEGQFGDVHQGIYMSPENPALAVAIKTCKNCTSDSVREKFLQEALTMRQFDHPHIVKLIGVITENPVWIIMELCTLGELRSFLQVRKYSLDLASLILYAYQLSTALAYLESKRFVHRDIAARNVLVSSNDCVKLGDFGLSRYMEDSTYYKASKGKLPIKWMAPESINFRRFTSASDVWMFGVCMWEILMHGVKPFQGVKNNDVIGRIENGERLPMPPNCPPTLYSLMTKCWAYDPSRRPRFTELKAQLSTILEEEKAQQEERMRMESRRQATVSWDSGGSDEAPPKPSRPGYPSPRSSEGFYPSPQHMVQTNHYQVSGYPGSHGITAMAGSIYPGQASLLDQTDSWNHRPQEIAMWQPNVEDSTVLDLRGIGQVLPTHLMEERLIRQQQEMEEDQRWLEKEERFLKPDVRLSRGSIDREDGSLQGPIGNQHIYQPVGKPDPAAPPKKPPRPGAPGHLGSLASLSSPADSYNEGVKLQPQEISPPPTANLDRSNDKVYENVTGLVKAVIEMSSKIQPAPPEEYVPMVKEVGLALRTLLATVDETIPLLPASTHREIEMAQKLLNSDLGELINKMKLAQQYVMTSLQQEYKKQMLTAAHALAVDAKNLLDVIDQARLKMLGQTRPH
# [12] = target: T4, Ephrin type-A receptor 3 (Homo sapiens) (UniProt P29320); details: at 10 µM
# T4 sequence (whole entry): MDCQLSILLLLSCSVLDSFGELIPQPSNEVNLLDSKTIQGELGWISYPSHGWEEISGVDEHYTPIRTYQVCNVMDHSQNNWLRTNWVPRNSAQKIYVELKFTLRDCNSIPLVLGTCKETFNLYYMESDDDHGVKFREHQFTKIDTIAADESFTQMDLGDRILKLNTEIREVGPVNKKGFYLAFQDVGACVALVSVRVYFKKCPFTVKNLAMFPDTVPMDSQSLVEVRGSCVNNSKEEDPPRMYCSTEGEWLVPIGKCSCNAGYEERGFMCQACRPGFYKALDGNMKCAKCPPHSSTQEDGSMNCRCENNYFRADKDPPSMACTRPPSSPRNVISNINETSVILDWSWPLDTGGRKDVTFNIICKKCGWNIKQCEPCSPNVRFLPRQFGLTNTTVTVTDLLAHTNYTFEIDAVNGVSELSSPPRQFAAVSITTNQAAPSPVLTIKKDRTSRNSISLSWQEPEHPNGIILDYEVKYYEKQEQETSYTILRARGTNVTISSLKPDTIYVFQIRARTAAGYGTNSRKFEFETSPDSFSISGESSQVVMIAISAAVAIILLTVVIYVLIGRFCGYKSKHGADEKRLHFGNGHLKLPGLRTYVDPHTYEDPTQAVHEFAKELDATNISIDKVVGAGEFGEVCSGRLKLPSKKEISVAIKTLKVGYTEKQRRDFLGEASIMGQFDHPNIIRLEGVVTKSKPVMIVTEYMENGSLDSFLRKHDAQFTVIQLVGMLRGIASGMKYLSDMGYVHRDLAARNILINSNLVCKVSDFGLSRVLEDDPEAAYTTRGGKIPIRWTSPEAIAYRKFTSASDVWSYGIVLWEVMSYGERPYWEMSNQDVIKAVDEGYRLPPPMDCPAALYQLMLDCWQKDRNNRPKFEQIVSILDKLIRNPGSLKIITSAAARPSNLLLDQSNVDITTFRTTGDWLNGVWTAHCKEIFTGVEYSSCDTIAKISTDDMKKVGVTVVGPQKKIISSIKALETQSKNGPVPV
# [13] = target: Ephrin type-A receptor 4 (Homo sapiens) (UniProt P54764); details: at 1 µM
# Sequence of Ephrin type-A receptor 4 (Homo sapiens) (P54764 whole entry): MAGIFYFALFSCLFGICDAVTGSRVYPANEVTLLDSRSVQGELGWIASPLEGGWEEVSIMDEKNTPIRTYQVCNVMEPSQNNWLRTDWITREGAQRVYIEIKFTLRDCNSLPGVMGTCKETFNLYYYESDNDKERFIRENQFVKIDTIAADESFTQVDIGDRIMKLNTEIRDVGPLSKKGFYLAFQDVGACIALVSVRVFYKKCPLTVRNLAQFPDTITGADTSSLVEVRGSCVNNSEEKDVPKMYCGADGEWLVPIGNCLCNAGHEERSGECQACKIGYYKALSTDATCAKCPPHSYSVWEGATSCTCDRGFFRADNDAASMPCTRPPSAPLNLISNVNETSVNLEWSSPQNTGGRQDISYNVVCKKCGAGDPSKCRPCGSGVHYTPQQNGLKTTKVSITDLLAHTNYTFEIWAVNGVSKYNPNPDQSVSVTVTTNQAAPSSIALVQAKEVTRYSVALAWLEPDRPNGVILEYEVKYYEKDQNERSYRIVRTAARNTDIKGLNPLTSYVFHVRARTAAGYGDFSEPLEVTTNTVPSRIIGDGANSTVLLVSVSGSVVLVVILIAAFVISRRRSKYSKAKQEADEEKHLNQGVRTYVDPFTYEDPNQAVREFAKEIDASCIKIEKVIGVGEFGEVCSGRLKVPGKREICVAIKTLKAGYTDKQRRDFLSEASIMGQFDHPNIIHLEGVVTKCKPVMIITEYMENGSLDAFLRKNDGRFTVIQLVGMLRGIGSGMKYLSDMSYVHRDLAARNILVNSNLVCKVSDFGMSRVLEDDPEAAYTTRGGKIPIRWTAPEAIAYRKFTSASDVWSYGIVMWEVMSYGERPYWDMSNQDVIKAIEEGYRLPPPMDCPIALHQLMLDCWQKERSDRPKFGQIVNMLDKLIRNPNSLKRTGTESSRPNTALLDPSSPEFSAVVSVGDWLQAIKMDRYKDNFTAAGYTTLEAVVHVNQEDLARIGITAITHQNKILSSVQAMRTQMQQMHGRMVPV
# [14] = target: Ephrin type-A receptor 4 (Homo sapiens) (UniProt P54764); details: at 10 µM
# [15] = target: T5, Ephrin type-B receptor 2 (Homo sapiens) (UniProt P29323); details: at 1 µM
# T5 sequence (whole entry): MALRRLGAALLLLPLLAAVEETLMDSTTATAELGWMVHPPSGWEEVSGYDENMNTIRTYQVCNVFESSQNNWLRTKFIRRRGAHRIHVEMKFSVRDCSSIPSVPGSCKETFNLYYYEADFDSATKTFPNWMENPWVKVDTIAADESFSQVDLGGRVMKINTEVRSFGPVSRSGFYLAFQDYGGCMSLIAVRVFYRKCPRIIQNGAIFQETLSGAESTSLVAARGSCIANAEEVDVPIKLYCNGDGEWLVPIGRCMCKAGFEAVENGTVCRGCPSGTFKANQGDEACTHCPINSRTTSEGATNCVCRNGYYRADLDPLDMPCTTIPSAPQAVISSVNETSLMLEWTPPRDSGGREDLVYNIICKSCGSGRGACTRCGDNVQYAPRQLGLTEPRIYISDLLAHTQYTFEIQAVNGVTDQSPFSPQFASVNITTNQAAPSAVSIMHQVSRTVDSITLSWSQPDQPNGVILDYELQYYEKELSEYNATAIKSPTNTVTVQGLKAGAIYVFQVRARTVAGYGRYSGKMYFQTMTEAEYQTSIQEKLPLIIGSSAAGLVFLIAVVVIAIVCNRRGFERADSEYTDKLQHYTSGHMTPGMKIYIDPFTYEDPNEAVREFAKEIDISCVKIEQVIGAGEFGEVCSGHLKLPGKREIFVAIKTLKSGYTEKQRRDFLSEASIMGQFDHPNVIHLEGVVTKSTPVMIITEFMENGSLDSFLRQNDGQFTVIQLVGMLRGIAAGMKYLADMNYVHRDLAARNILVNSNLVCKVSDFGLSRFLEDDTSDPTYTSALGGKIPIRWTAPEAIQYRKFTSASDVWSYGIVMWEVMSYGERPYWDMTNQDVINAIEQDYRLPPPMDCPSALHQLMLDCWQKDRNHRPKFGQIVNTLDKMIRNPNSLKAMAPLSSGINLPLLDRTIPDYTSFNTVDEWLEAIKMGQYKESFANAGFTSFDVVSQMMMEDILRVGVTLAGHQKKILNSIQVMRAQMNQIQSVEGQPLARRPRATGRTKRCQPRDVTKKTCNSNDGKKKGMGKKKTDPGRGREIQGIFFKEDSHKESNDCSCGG
# [16] = target: T5, Ephrin type-B receptor 2 (Homo sapiens); details: at 10 µM
# [17] = target: T2, Ephrin type-B receptor 3 (Homo sapiens); details: at 10 µM
# Sequence of Ephrin type-A receptor 7 (Homo sapiens) (Q15375 28-998 limits assumed): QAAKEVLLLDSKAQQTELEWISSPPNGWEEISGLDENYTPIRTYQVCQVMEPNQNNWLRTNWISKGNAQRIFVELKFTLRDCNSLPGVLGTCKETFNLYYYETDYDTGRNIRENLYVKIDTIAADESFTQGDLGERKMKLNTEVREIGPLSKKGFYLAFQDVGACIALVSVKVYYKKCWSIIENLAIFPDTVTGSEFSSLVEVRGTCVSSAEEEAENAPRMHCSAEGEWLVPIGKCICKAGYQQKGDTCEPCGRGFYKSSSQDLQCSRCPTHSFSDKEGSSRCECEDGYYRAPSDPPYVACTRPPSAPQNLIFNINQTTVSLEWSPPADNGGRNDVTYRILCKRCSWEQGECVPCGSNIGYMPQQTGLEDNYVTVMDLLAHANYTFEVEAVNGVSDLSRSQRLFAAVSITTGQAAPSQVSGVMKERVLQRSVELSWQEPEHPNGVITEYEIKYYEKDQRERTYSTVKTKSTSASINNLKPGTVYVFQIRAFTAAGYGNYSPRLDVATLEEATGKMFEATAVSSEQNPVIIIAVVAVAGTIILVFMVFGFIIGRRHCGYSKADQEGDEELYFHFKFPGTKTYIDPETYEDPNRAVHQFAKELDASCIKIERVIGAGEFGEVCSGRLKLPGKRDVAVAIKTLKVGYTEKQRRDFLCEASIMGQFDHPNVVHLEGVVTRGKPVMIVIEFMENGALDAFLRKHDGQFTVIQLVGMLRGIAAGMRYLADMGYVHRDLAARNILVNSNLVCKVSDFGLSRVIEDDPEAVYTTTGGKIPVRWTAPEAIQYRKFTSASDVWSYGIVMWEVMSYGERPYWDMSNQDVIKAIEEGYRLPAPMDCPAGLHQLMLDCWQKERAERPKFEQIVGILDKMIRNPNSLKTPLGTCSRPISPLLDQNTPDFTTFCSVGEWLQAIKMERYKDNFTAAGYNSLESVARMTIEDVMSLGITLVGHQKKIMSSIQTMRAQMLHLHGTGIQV
compound,measurement,setting,value
O=C(c1ccccc1)c1ccc(N2CCOCC2)cc1O,residual activity,[1],118%
same,residual activity,[2],79%
same,residual activity,[3],86%
same,residual activity,[4],96%
same,residual activity,[5],95%
same,residual activity,[6],115% (inactive)
same,residual activity,[7],117%
same,residual activity,[8],116%
same,residual activity,[9],95%
same,residual activity,[10],96%
same,residual activity,[11],139%
O=c1cc(N2CCOCC2)oc2c(-c3ccccc3)cccc12,residual activity,[12],77%
same,residual activity,[3],79%
same,residual activity,[9],79%
same,residual activity,[10],65%
Cc1cc(C)c(/C=C2\C(=O)Nc3ccccc32)[nH]1,residual activity,[12],80%
same,residual activity,[3],52%
same,residual activity,[11],52%
O=C1Cc2c([nH]c3ccc([N+](=O)[O-])cc23)-c2ccccc2N1,residual activity,[13],105%
same,residual activity,[14],105%
same,residual activity,[5],81%
same,residual activity,[15],106%
same,residual activity,[16],107%
same,residual activity,[6],124% (inactive)
same,residual activity,[17],113%
